The sample as a whole holds a higher share of hits than the screen did.
Pf apPOL inh – Pf-apPOL DNA polymerase inhibition; Recombinant Pf-apPOL, molecular beacon fluorescence, 1.5 h; inhibition, % at 10 µM; actives 0.25% (n = 210,000); AID 1794808
mHTT-CaM PPI inh – inhibitors of human mutant huntingtin-calmodulin interaction | actives 3.6% (n = 190,000) | inhibition, % at 15 µM | AlphaScreen His-mHTT/GST-CaM binding, luminescence | AID 1671202;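 note: 0% = both proteins with DMSO and 100% = one protein alone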
* marks the source's active call; other numbers are inactive results; / = no result shown. Cut-off read from the data, not from the text of the source: active = inhibition above about 50%; inactive = the rest.

SMILES	Pf apPOL inh	mHTT-CaM PPI inh
CCOc1ccc(C(=O)Nc2ccccc2[N+](=O)[O-])cc1Cl	-18.6	9.7
Cc1ccc(O)c(C2NC(=O)c3c(sc(C)c3C)N2)c1 (stereo unspecified)	-6.2	72.0*
O=C1[C@H](Cc2ccccc2)NC/C=C\C[C@@H](c2ccco2)N1Cc1ccccc1	-2.4	43.1
O=C(NCc1ccccc1F)c1nnn(-c2ccc(F)cc2)c1-c1ccncc1	-2.8	0.7
Cn1c(SCC(=O)N2CCN(c3ccccc3)CC2)nnc1-c1ccc(N)cc1	-3.2	6.8
Cc1ccc(C(=O)Nc2c3c(nn2-c2ccccc2C)CSC3)cc1	-3.8	43.0
CC(NC(=O)c1cc2c(=O)n3ccccc3nc2n(Cc2ccco2)c1=N)c1ccccc1 (stereo unspecified)	-2.2	51.0*
Cc1cc2[nH]c(C(=O)Nc3ccccc3C)c(CN3CCCC3)c2s1	6.7	9.0
CCOc1ccc(/C=C2/C(=O)N(c3ccc(Cl)c(C(=O)O)c3)N=C2C)cc1	-6.1	6.0
CN(C)c1cccc(C(=O)N2CCC(c3cc(N)on3)CC2)c1	-0.1	-1.3
Cc1cc(N2CCOCC2)nc2ccc(NC(=O)/C=C/c3ccccc3Cl)cc12	-3.0	38.0
CC(=O)N1CCN(c2ccc(NC(=O)COc3ccc(Cl)cc3Cl)cc2)CC1	-16.1	50.4*
Cc1ccccc1/C=C1/SC(=Nc2ccccc2)NC1=O	-1.3	48.0
Cc1cccc(Nc2nc(-c3c(C)nc4ncccn34)cs2)c1	-6.2	77.0*
COc1ccc(NC(=O)c2cnn3c(C(F)(F)F)cc(-c4ccc(C)cc4)nc23)cc1	-12.1	5.0
COc1ccccc1C1=N/C(=C\c2ccc(C(C)C)cc2)C(=O)O1	-4.7	-1.0
CCOc1ncccc1C(=O)Nc1ccc(Nc2ccccc2)cc1	-2.5	85.0*
Oc1ccc2ccccc2c1Sc1c(O)ccc2ccccc12	/	59.3*
O=C(CN(Cc1ccccc1)S(=O)(=O)c1ccc(F)cc1)N1CCCC1	-5.4	-2.8
CC12CCC3C(CCC4CCCCC43C)C1CC(c1nc3ccccc3[nH]1)=C2O (stereo unspecified)	-1.0	-1.0
COc1ccc(N(C)C(=O)c2nc(C)n(C3CCN(C)CC3)c2C)cc1	6.0	76.4*
CN(C(=O)Cc1c[nH]c2ccccc12)C(C(=O)Nc1ccc2c(c1)OCO2)c1ccccc1 (stereo unspecified)	-3.9	88.0*
Cc1ccc2nc(/C(C#N)=C/c3cccc(O)c3)[nH]c2c1	-4.0	69.8*
CC(=O)NN1C=CN([C@H]2O[C@@H]([C@H](COC(C)=O)NC(=O)[C@H](Cc3c[nH]c4ccccc34)NC(=O)OC(C)(C)C)[C@H](OC(C)=O)[C@@H]2OC(C)=O)C(=O)N=C1	-8.2	37.6
CN1C(=O)S/C(=C/c2ccc(N3CCCC3)cc2)C1=O	-3.3	13.0
SMILES	Pf apPOL inh	mHTT-CaM PPI inh
CCOc1cc(/C=C2\C(=O)NN(c3cccc(Br)c3)C2=O)cc(Cl)c1OCC	-4.0	98.0*
CCC1CCC(N2CCCC(CO)C2)CC1 (stereo unspecified)	-2.4	0.3
Fc1ccc(NCc2noc(-c3cccc(F)c3)n2)cc1	-0.6	-6.1
c1cc(CNC2CCCC2)n(-c2nnc(N3CCCC3)s2)c1	-2.6	7.1
O=C(Nc1ccc(OCc2ccccc2)cc1)C1CCN(C(=O)c2cccs2)CC1	2.4	2.0
N#CC1C(c2ccc3ccccc3n2)=CN(CC(=O)c2ccc([N+](=O)[O-])cc2)c2ccccc21 (stereo unspecified)	75.4*	32.0
COCCNc1nc(SCC(=O)Nc2cccc(C(F)(F)F)c2)nc2ccccc12	-2.3	67.0*
c1ccc2c(N3CCN(c4ncnc5ccccc45)CC3)ncnc2c1	56.8*	-4.4
COc1ccc(OC)c(/C=C2\N=C(c3ccc(Cl)c([N+](=O)[O-])c3)OC2=O)c1	-3.0	68.0*
COc1cc(OC)c(NC(=O)CSc2ncnc3c2sc2ccccc23)cc1Cl	-13.0	6.0
Cc1ccc(CNc2ccc3c(c2)ncn3C)cc1	-6.7	25.0
O=[N+]([O-])c1cc(C=Nc2ccc(Cl)cc2)ccc1Cl	1.9	19.0
COc1ccc(C)cc1NC(=O)N1CC(C(=O)NC2CC2)C2(CCOCC2)C1 (stereo unspecified)	-0.1	3.9
COc1cc(/C=C(\C#N)c2nn(CCO)c(N)c2C#N)cc2c1OCO2	-4.5	0.7
CCCC(=O)N1CCCC1c1nc2cc(-c3ccccc3F)ccc2o1 (stereo unspecified)	-1.0	13.2
Cn1cc(/C=C2\SC(=Nc3ccccc3)NC2=O)c2ccccc21	1.4	55.0*
CCC(C)C(=O)N1CCCN(c2nc3ccccc3nc2-c2ccccc2)CC1 (stereo unspecified)	3.0	-11.2
Cc1cc([N+](=O)[O-])cc(/C=C2\C(=O)NN(c3ccc(Br)cc3)C2=O)c1O	-0.2	12.0
O=C(O)CCC(=O)Nc1nc2n(n1)C(c1ccccc1)C=C(c1ccccc1)N2 (stereo unspecified)	0.1	18.0
Cc1nn(C)cc1S(=O)(=O)N(Cc1ccccc1)c1ccccc1	-7.8	-15.9
N#C/C(=C\c1ccc([N+](=O)[O-])cc1)c1nc(C2CC2)cs1	55.4*	3.7
